# Source: PubChem BioAssay (EPA / NIEHS)
# Where “and” joins values, the source holds several entries; their conditions need not be identical. Equal values may be shown once. Records with an inconclusive call do not appear. Calls of active or inactive are those of the source. Rule for the calls, unless noted: active = hit-call score of the fitted dose curve at least 0.9, where 1 is the maximum; inconclusive = response in the unintended direction; inactive = score below 0.9.
# Tests used:
# [1] = TAMU_HCS_1.5hr_SingleDonor1434_Cytotoxicity: Cytotoxicity Assessment using High-content Screening (HCS) Fluorescent Imaging for the Texas A&M University (TAMU) 1.5-hr Human Induced Pluripotent Stem Cell (iPSC)-derived Cardiotoxicity Assay (AID 2284234)
# Procedure, shortened: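 Nuclear counts from Hoechst 33342 imaging define cytotoxicity here, with EC10 (10% cell-count loss relative to DMSO) as point of departure. iPSC cardiomyocytes received 0.2-100 uM test chemical in 0.5% DMSO for 1.5 h at 37 C.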
# [2] = CCTE_Mundy_HCI_Cortical_NOG_NeuronCount: CCTE's Neurite Outgrowth Assay in rat cortical cells for Neuron Count, Mundy Lab (AID 2284236);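 note: neurons counted by imaging betaIII-tubulin and Hoechst stained cortical cells; cells exposed to compound for about 48 hours before fixation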
# Procedure, shortened: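 Read-out: neuron number by high-content imaging of betaIII-tubulin (Alexa Fluor-488) and Hoechst-labelled rat primary cortical cells.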
# [3] = CCTE_Mundy_HCI_Cortical_NOG_BPCount: CCTE's Neurite Outgrowth Assay in rat cortical cells for Branch Point Count, Mundy Lab (AID 2284237; active = hit-call score of the fitted dose curve at least 0.9, where 1 is the maximum; inactive = score below 0.9;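 for AC50: branch points counted about two days after chemical exposure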)
# Procedure, shortened: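 Measured 50.33 h after dosing, this morphology endpoint uses rat primary cortical cultures labelled for betaIII-tubulin. Branch points are quantified by high-content imaging, with DMSO as negative control and baseline.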
# [4] = CCTE_Mundy_HCI_hNP1_Casp3_7: CCTE's Caspase-Glo 3/7 Assay in human neuroprogenitor cells for Apoptosis, Mundy Lab (AID 2284240; active = hit-call score of the fitted dose curve at least 0.9, where 1 is the maximum; inactive = score below 0.9)
# Procedure, shortened: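 Apoptosis is scored by activated caspase-3/7 luminescence in WA09-derived neural progenitor cells, measured 26.5 h after chemical dosing. Values represent gain of signal relative to DMSO vehicle.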
# [5] = CCTE_Mundy_HCI_hNP1_CellTiter: CCTE's Cell Titer-Glo 2 Assay in human neuroprogenitor cells for Viability, Mundy Lab (AID 2284241);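 for AC50: a hit is a drop in ATP luminescence versus DMSO meaning reduced viability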
# Procedure, shortened: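 Human neural progenitor cells (hNP1, WA09-derived) were plated on poly-L-ornithine/laminin and grown 40 to 44 hours at 37 °C, 5% CO2 before chemical addition. Twenty-four hours later, ATP was measured by CellTiter-Glo luminescence; loss of signal versus DMSO indicates reduced viability.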
# [6] = CCTE_Mundy_HCI_Cortical_Synap_Neur_Matur_NeuronCount: CCTE's Synaptogenesis and Neurite Maturation Assay in rat cortical cells for Neuron Count, Mundy Lab (AID 2284242);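 for AC50: hits reduce neuron count versus DMSO baseline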
# Procedure, shortened: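 Measured at DIV 12: fluorescently labelled neurons (Hoechst nuclei, MAP2) in rat primary cortical cultures, counted by high-content imaging. AraC suppressed glia from DIV 5; DMSO served as negative control.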
# [7] = TAMU_PeakParms_SingleDonor1434_QT: Texas A&M University (TAMU) 1.5-hr Human Induced Pluripotent Stem Cell (iPSC)-derived Cardiomyocytes Calcium (Ca+2) Flux Assay for Cardiotoxicity: QT (decay-rise ratio) (AID 2284235)
# Procedure, shortened: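 Decay/rise ratio of calcium-flux fluorescence scored after 90 min exposure (37C) of donor 1434 iPSC cardiomyocytes to 0.2–100 uM (0.5% DMSO). Beat-cessation and severe-notch points removed; POD is EC05, a 5% rise over DMSO.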
# [8] = read-out: Collagen I, COL1A1 (gene 1277); assay: BSK_MyoF_CollagenI: BioMAP Diversity Plus: MyoF Assay for Collagen I Biomarker Activity (AID 2284238; active = hit-call score of the fitted dose curve at least 0.9, where 1 is the maximum; inactive = score below 0.9); conditions: primary human lung fibroblasts
# Procedure: BSK_MyoF is a cell-based, multiplexed-readout assay that uses lung fibroblasts, […], with measurements taken at 24 hours after chemical dosing in a microplate: 96-well plate.BSK_MyoF_CollagenI is an assay component measured in the BSK_MyoF assay. It measures Collagen I antibody related to regulation of gene expression using ELISA technology.Data from the assay component BSK_MyoF_CollagenI was analyzed at the endpoint, BSK_MyoF_CollagenI, in the positive analysis fitting direction relative to DMSO as the negative control and baseline of activity. Using a type of binding reporter, gain or loss-of-signal activity can be used to understand protein changes. […]
# The levels of cell surface (or secreted, indicated by the prefix "s") biomarker endpoints were measured by ELISA. Overt cytotoxicity to cells in confluent adherent cultures (all systems other than the BT system) was assessed by measuring total protein levels using sulforhodamine B (SRB) staining in parallel cultures at the time of biomarker measurements, indicated as SRB endpoints. For proliferation assays for adherent cell types, individual cell types are cultured at sub-confluence and relative cell numbers quantified by SRB staining at time points optimized for each system (48 h: 3C and CASM3C systems; 72 h: BT and HDF3CGF systems; 96 h: SAg system). […] Plates were read after 6 h.
# [9] = read-out: Collagen III, COL3A1 (gene 1281); assay: BSK_MyoF_CollagenIII: BioMAP Diversity Plus: MyoF Assay for Collagen III Biomarker Activity (AID 2284239; active = hit-call score of the fitted dose curve at least 0.9, where 1 is the maximum; inactive = score below 0.9); conditions: primary human lung fibroblasts
# Procedure, shortened: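 Primary human lung fibroblasts (BioMAP MyoF system) exposed 24 h. Collagen III measured by ELISA; positive-direction fit relative to DMSO.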
# [10] = read-out: Interleukin 17F (IL17F), IL17F (gene 112744); assay: BSK_BT_xIL17F: BioMAP Diversity Plus: BT Assay for Interleukin 17F (IL17F) Biomarker Activity (AID 2284243; active = hit-call score of the fitted dose curve at least 0.9, where 1 is the maximum; inactive = score below 0.9); conditions: primary human B cells with PBMC
# Procedure, shortened: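 Human PBMC co-cultured with B cells, compound exposure 24 h; secreted IL-17F quantified by Luminex xMAP, referenced to DMSO control. PBMC viability measured in parallel by Alamar Blue reduction.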
smiles,measurement,setting,value
CCCCCCCCn1sccc1=O,AC50,[1],7.87 µM (active)
CNC(=O)Oc1cccc2c1OC(C)(C)C2,outcome,[2],inactive
same,outcome,[3],inactive
same,outcome,[4],inactive
same,outcome,[5],inactive
same,outcome,[6],inactive
CN(C)[C@@H]1C(=O)C(C(N)=O)=C(O)[C@@]2(O)C(=O)C3=C(O)c4c(O)cccc4[C@@](C)(O)[C@H]3C[C@@H]12,outcome,[2],inactive
same,outcome,[3],inactive
same,outcome,[4],inactive
same,outcome,[5],inactive
Nc1cc(Cl)cc(C(=O)O)c1Cl,outcome,[3],inactive
same,outcome,[4],inactive
same,outcome,[5],inactive
same,outcome,[6],inactive
C1=Cc2cccc3cccc1c23,outcome,[1],inactive
same,outcome,[7],inactive
ClC1=C(Cl)C2(Cl)C3C(Cl)C=CC3C1(Cl)C2(Cl)Cl (stereo unspecified),AC50,[1],50 µM (active)
same,outcome,[7],inactive
same,AC50,[2],26.5 µM (active)
same,AC50,[3],12.2 µM (active)
same,AC50,[4],90.2 µM (active)
same,AC50,[5],13.4 µM (active)
same,AC50,[6],11.5 µM (active)
CCNS(=O)(=O)C(F)(F)C(F)(F)C(F)(F)C(F)(F)C(F)(F)C(F)(F)C(F)(F)C(F)(F)F,AC50,[8],50.6 µM (active) and 44.6 µM (active)
same,AC50,[9],44.1 µM (active) and 45 µM (active)
same,AC50,[10],21.4 µM (active) and 37.4 µM (active)
COC(=O)Nc1nc2ccccc2[nH]1,outcome,[2],inactive
same,AC50,[3],3.98 µM (active)
same,AC50,[4],6.5 µM (active)
same,AC50,[5],9.91 µM (active)
same,outcome,[6],inactive
c1ccc(N=Nc2ccccc2)cc1,outcome,[1],inactive
CC(C)COC(=O)c1ccccc1C(=O)OCC(C)C,outcome,[2],inactive
same,outcome,[3],inactive
same,outcome,[4],inactive
same,outcome,[5],inactive
same,AC50,[6],80.3 µM (active)
CC(C)(C)C(O)(CCc1ccc(Cl)cc1)Cn1cncn1 (stereo unspecified),outcome,[1],inactive
same,AC50,[7],18.2 µM (active)
same,AC50,[3],0.162 µM (active)
same,AC50,[4],9.92 µM (active)
same,outcome,[5],inactive
same,outcome,[6],inactive
ClC1=C(Cl)[C@]2(Cl)[C@H]3[C@H]([C@@H]4C=C[C@H]3C4)[C@@]1(Cl)C2(Cl)Cl,AC50,[1],83 µM (active)
same,outcome,[7],inactive
[O-][Cl+]O,outcome,[2],inactive
same,outcome,[3],inactive
same,outcome,[4],inactive
same,outcome,[5],inactive
same,outcome,[6],inactive
COP(=S)(OC)SCN1C(=O)c2ccccc2C1=O,outcome,[2],inactive
same,outcome,[3],inactive
same,outcome,[4],inactive
same,outcome,[5],inactive
same,outcome,[6],inactive
CCCCOC(=O)c1ccccc1C(=O)OCc1ccccc1,outcome,[2],inactive
same,outcome,[3],inactive
same,outcome,[4],inactive
same,AC50,[6],50.5 µM (active)
CCC[CH2][Sn]([Cl])([CH2]CCC)[CH2]CCC,AC50,[2],0.079 µM (active)
same,AC50,[3],0.0886 µM (active)
same,AC50,[4],4.18 µM (active)
same,AC50,[5],0.335 µM (active)
same,AC50,[6],0.0308 µM (active)
O=P(OCCCl)(OCCCl)OCCCl,outcome,[1],inactive
Clc1ccc(C(c2ccc(Cl)cc2)C(Cl)(Cl)Cl)cc1,AC50,[1],50 µM (active)
same,outcome,[7],inactive
OCCOCCO,outcome,[3],inactive
same,outcome,[4],inactive
same,outcome,[5],inactive
same,outcome,[6],inactive
